According to PubChem BioAssay AID485317 (Broad Institute, 2010):
Hit rate of the full screen: of about 290,000 compounds, about 11,000 (3.8%) were called active.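 How the source made its calls: active means mean replicate inhibition above about 79%, with every replicate also reaching it (limit read from the data); inconclusive means only one of the two criteria met; inactive means mean below limit and not every replicate reaching it.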 Many of the other results were omitted from the sample, so actives are more common in it than they were.

biological target: FAD-linked sulfhydryl oxidase ALR (Homo sapiens) (UniProt P55789); experiment: inhibitors of human ALR sulfhydryl oxidase, primary screen, biochemical, H2O2 detection, HRP-luminol luminescence, single point (AID 485317); conditions: purified ALR, DTT oxidation, hits give high values, concentration not given here
Sequence (P55789 whole entry, looked up): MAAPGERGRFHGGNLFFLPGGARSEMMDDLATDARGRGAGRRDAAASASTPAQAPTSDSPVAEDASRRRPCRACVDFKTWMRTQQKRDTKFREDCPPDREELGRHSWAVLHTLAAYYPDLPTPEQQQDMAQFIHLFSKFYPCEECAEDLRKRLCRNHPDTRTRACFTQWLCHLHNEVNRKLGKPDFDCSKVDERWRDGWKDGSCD

Compound	inhibition
O=C(Cc1ccccc1[N+](=O)[O-])N1CCN(Cc2ccc3c(c2)OCO3)CC1	-25.4% (inactive)
COC(=O)C1=C(c2ccc3ccccc3c2)C[C@@H]2CC[C@H]1N2C(=O)NCCO	-28.8% (inactive)
c1ccc(CCN2CCC3(CC2)OCCO3)cc1	0.745% (inactive)
O=[N+]([O-])c1cnc2ccc3ccccc3c2c1	-42.1% (inactive)
COc1ccc2c(c1)[C@]13CCCCC1C(C2)N(C)CC3 (stereo not given in full)	-0.421% (inactive)
COc1ccc(NC(=O)N2CCC3(CC2)OCCO3)c(OC)c1	-26.4% (inactive)
COC(=O)C1=C(c2cc3ccccc3o2)C[C@@H]2CC[C@H]1N2C(=O)NC1CCCCC1	0.528% (inactive)
COC(=O)C1=C(c2c(C)noc2C)C[C@@H]2CC[C@H]1N2C(=O)NCc1ccc2c(c1)OCO2	-6.31% (inactive)
CC(=O)c1ccc(OC(NC(=O)Cc2ccccc2)C(Cl)(Cl)Cl)cc1 (stereo not given)	5.09% (inactive)
Cc1ccc(-n2c(C)cc(/C=C3\C(=O)NC(=O)N(C)C3=O)c2C)cc1C	-26% (inactive)
COC(=O)C1=C(c2ccccc2)C[C@@H]2CC[C@H]1N2C(=O)N1CCCCC1	-3.97% (inactive)
Cc1ccc(-c2cc(C(=O)N3CCC4(CC3)OCCO4)no2)cc1	7.33% (inactive)
Cc1cccc2c(CCN)c[nH]c12	-8.02% (inactive)
CN(C)c1nc(N(C)C)nc(N(C#N)CCCl)n1	96.2% (active)
O=c1[nH]c(O)c(C=Nc2cc(F)cc(F)c2)c(=O)[nH]1	-1.04% (inactive)
CC(Cc1ccccc1)NCCC(c1ccccc1)c1ccccc1 (stereo not given)	-11.9% (inactive)
COC(=O)C1=C(c2ccc(Cl)c(C(F)(F)F)c2)C[C@@H]2CC[C@H]1N2C(=O)NC(C)C	0.07% (inactive)
COC(=O)C1=C(c2cccc(OCc3ccccc3)c2)C[C@@H]2CC[C@H]1N2C(=O)NNCc1ccccc1	-3.1% (inactive)
COc1ccc(CNCCc2c[nH]c3ccccc23)cc1OC	4.28% (inactive)
CCN1CCN(c2nc3c(c(=O)[nH]2)CCC3)CC1	2.56% (inactive)

Compound	inhibition
C/C(=N/O)c1ccc2ccc3ccccc3c2c1	99.1% (active)
Cc1cc(C=C2C(=O)NC(=O)NC2=O)c(C)n1-c1ccncc1	20.8% (inactive)
NCCc1c[nH]c2ccc(O)cc12	95.8% (active)
COc1ccc(N2C(=O)/C(=C/c3ccco3)C(=O)NC2=S)cc1	97.9% (active)
Cc1cc(/C=C2/C(=O)NC(=O)N(Cc3ccco3)C2=O)c(C)n1-c1ccc(C(=O)O)cc1	97.6% (active)
COC(=O)C1=C(c2cc3ccccc3s2)C[C@@H]2CC[C@H]1N2C(=O)NCc1cccc2ccccc12	-1.91% (inactive)
C[C@]12CC[C@H](O)CC1=C([N+](=O)[O-])CC1C2CC[C@@]2(C)C1CC[C@@H]2O (stereo not given in full)	1.78% (inactive)
Cc1ccnc(-n2c(C)cc(/C=C3\C(=O)NC(=S)N(C)C3=O)c2C)c1	97.1% (active)
CNCC(O)c1cc(F)c(OCc2ccccc2)c(OCc2ccccc2)c1F (stereo not given)	-16.5% (inactive)
Fc1ccc(N2CCN(Cc3ccc4c(c3)OCO4)CC2)cc1	76.3% (active)
CN1CCN(/N=C/c2c[nH]c3ccccc23)CC1	79.3% (active)
COC(=O)C1=C(c2ccc(F)cc2OCc2ccccc2)C[C@@H]2CC[C@H]1N2C(=O)NCc1ccc(C(C)(C)C)cc1	-8.86% (inactive)
C[C@]12CCC3C(CC[C@H]4C[C@@H](O)CC[C@]34C)C1CC[C@@H]2O (stereo not given in full)	-1.96% (inactive)
COC(=O)C1=C(c2ccc(Cl)c(C(F)(F)F)c2)C[C@@H]2CC[C@H]1N2C(=O)NC1CC1	-18.1% (inactive)
COC(=O)C1=C(c2ccc(F)cc2OCc2ccccc2)C[C@@H]2CC[C@H]1N2C(=O)NCc1ccc(OC)c(OC)c1	-0.52% (inactive)
COC(=O)C1=C(c2cc3ccccc3s2)C[C@@H]2CC[C@H]1N2C(=O)NC(C)C	16.9% (inactive)
O=c1c2ccccc2nc(/C=C/c2ccco2)n1-c1ccccc1O	47.2% (inactive)
O=C(O)CCn1cc(C=C2C(=O)NC(=S)NC2=O)c(-c2cccc(Br)c2)n1	99.4% (active)
C[C@]12CCC3C(CC[C@H]4C[C@@H](O)CC[C@]34C)C1C[C@@H](O)[C@H]2O (stereo not given in full)	2.15% (inactive)
COc1cccc(N2C(=O)NC(=O)/C(=C\c3cn(C)c4ccccc34)C2=O)c1	-2.44% (inactive)

Compound	inhibition
c1cncc(CNCCc2c[nH]c3ccccc23)c1	10% (inactive)
COC(=O)C1=C(c2ccc(F)cc2OCc2ccccc2)C[C@@H]2CC[C@H]1N2C(=O)NCc1ccc2[nH]ccc2c1	5.75% (inactive)
Cc1ccccc1NC(=O)COC(=O)c1cc(C)n(C2CC2)c1C	5.99% (inactive)
O=C(CCC(=O)N1C[C@H]2C[C@@H](C1)c1cccc(=O)n1C2)NCc1ccccc1C(F)(F)F	-3.58% (inactive)
COC(=O)C1=C(c2ccc(C(C)=O)cc2)C[C@@H]2CC[C@H]1N2C(=O)NCCNC(C)=O	4.07% (inactive)
Oc1cc2c(cc1CN1CCN(c3ccccc3)CC1)OCO2	60.4% (inactive)
C=CC12CN(C)[C@@H]3C4CO[C@H](C[C@H]41)[C@]1(C(=O)Nc4ccccc41)[C@@H]32 (stereo not given in full)	-7.63% (inactive)
O=C1NC(=O)N(Cc2ccco2)C(=O)/C1=C\c1ccc(-c2ccc(F)cc2)o1	13.9% (inactive)
COC(=O)C1=C(c2cccc(OCc3ccccc3)c2)C[C@@H]2CC[C@H]1N2C(=O)NCc1ccc(Br)cc1	-3.06% (inactive)
CN1CCc2cc3c(cc2[C@H]1[C@@H]1OC(=O)c2c1ccc1c2OCO1)OCO3	-8.76% (inactive)
COC(=O)C1=C(c2ccc(-c3ccccc3)c(F)c2)C[C@@H]2CC[C@H]1N2C(=O)NCc1ccc(F)cc1	-0.106% (inactive)
COc1ccc(CN2C(=O)NC(=O)/C(=C\c3ccc(OC)c(OC)c3OC)C2=O)cc1	20% (inactive)
COc1ccc(-c2nc(CS(=O)CC(=O)N3CCC4(CC3)OCCO4)c(C)o2)cc1 (stereo not given)	98.9% (active)
COC(=O)C1=C(c2ccc(F)cc2OCc2ccccc2)C[C@@H]2CC[C@H]1N2C(=O)NCc1ccc(Cl)cc1	0.0344% (inactive)
COC(=O)C1=C(c2ccccc2OCc2ccccc2)C[C@@H]2CC[C@H]1N2C(=O)NCc1ccc(OC)cc1	-2.59% (inactive)
Cc1c(C(=O)O)cccc1-n1c(C)cc(/C=C2\C(=O)NC(=O)N(c3ccc4c(c3)OCO4)C2=O)c1C	12.1% (inactive)
C/C(CCc1c[nH]c2ccccc12)=N\O	98.1% (active)
CCC(=O)c1ccc(OCC(=O)N2CCN(CC(=O)Nc3ccc(C)cc3)CC2)cc1	-2.33% (inactive)
CC(=O)NC(=O)NC(C)Cc1ccccc1 (stereo not given)	99.2% (active)
COC(=O)C1=C(c2ccc(F)cc2F)C[C@@H]2CC[C@H]1N2C(=O)NC1CC1	-1.47% (inactive)
